Values joined by “and” are separate entries in the source; they are usually repeats but may differ in a detail not shown here. Equal values may be shown once. Inconclusive results are not listed. Active and inactive are the calls of the source. The call rests on the fitted dose curve; in most records, active means well fitted curve in the direction sought with a large enough effect; inconclusive means small, poorly fitted or top-dose-only effect, or another doubt; inactive means no such curve, though single readings can be large; an effect the other way counts as inactive or inconclusive.

The nature of test [1]: qHTS of pediatric cancer cell lines to identify multiple opportunities for drug repurposing: Confirmatory screen for BT-37 cells (AID 1347117). Further: potency means the concentration at half of the fitted maximal effect.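 Further: viability measured after 48 h of compound exposure; nearly all actives have a fitted effect of over 55% in size.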 The essentials: (§1)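 Viability after 48 h compound treatment at 37C, 500-1,000 cells/well, read as ATP luminescence with CellTiter-Glo. Primary screens used 11-point (MIPE, 0.78 nM-46 µM) or 8-point (NPC, 0.59 nM-46 µM) final concentrations; follow-up screens used 11-point dilutions.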
(qHTS replaces the single test concentration by a dilution series.)

Test [2] is described as follows: qHTS of pediatric cancer cell lines to identify multiple opportunities for drug repurposing: Confirmatory screen for TC32 cells (AID 1347118).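 Further: cells exposed to compound for 48 h before the read; nearly all actives have a fitted effect of over 65% in size.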 Further: potency means the concentration at half of the fitted maximal effect. The essentials:
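Luminescent ATP read-out (CellTiter-Glo) of metabolically active TC32 cells after 48 h exposure. Concentration-response curves came from 11-point (MIPE, 0.78 nM–46 µM) or 8-point (NPC, 0.59 nM–46 µM) primary titrations; follow-up used 11 points.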

The nature of test [3]: qHTS of pediatric cancer cell lines to identify multiple opportunities for drug repurposing: Confirmatory screen for control Hh wild type fibroblast cells (AID 1347121). Further: nearly all actives have a fitted effect of over 70% in size. Further: potency means the concentration at half of the fitted maximal effect. The essentials: as §1
Test [4] can be described thus: qHTS of pediatric cancer cell lines to identify multiple opportunities for drug repurposing: Confirmatory screen for U-2 OS cells (AID 1347122). Further: nearly all actives have a fitted effect of over 65% in size. Further: potency means the concentration at half of the fitted maximal effect. The essentials: as §1
A short description of test [5]: qHTS of pediatric cancer cell lines to identify multiple opportunities for drug repurposing: Confirmatory screen for Rh41 cells (AID 1347123).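 Further: 48 h compound exposure; nearly all actives have a fitted effect of over 60% in size.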 Further: potency means the concentration at half of the fitted maximal effect. The essentials: as §1
The nature of test [6]: qHTS of pediatric cancer cell lines to identify multiple opportunities for drug repurposing: Confirmatory screen for RD cells (AID 1347124).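 Further: cells exposed to compound for 48 h before viability readout; nearly all actives have a fitted effect of over 65% in size.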 Further: potency means the concentration at half of the fitted maximal effect. The essentials: as §1
Test [7] in a line: qHTS of pediatric cancer cell lines to identify multiple opportunities for drug repurposing: Confirmatory screen for Saos-2 cells (AID 1347127). Further: nearly all actives have a fitted effect of over 60% in size. Further: potency means the concentration at half of the fitted maximal effect. Put shortly:
as §1

Test [8] is described as follows: qHTS of pediatric cancer cell lines to identify multiple opportunities for drug repurposing: Confirmatory screen for OHS-50 cells (AID 1347128).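 Further: compound exposure lasted 48 h at 37 degrees C; nearly all actives have a fitted effect of over 55% in size.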 Further: potency means the concentration at half of the fitted maximal effect. The essentials: as §1
Test [9] in a line: qHTS of pediatric cancer cell lines to identify multiple opportunities for drug repurposing: Confirmatory screen for SK-N-SH cells (AID 1347129).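 Further: cells exposed to compound for 48 h before viability read; nearly all actives have a fitted effect of over 60% in size.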 Further: potency means the concentration at half of the fitted maximal effect. Put shortly:
as §1

For test [10], the system named is Zika virus NS2B-NS3 protease. The test can be described thus: Primary screen GU AMC qHTS for Zika virus inhibitors (AID 1347154). Further: nearly all actives have a fitted effect of over 70% in size. Further: potency means the concentration at half of the fitted maximal effect. Put shortly:
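Unlinked Zika NS2B hydrophilic domain–NS3 protease complex at 25 nM in 10 mM Tris-HCl pH 8.0, 0.01% Tween 20, with an AMC peptide substrate. Fluorescence change (340/450 nm) over 15 min at room temperature, normalized to controls, fitted to 4-parameter Hill.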

Test [11] is described as follows: qHTS of pediatric cancer cell lines to identify multiple opportunities for drug repurposing: Confirmatory screen for MG 63 (6-TG R) cells (AID 1347119). Further: nearly all actives have a fitted effect of over 55% in size. Further: potency means the concentration at half of the fitted maximal effect. Put shortly: as §1
Test [12] in a line: qHTS of pediatric cancer cell lines to identify multiple opportunities for drug repurposing: Confirmatory screen for Rh30 cells (AID 1347126). Further: nearly all actives have a fitted effect of over 55% in size. Further: potency means the concentration at half of the fitted maximal effect. The essentials: as §1
Test [13] is described as follows: qHTS of pediatric cancer cell lines to identify multiple opportunities for drug repurposing: Confirmatory screen for Rh18 cells (AID 1347125). Further: nearly all actives have a fitted effect of over 55% in size. Further: potency means the concentration at half of the fitted maximal effect. The essentials: as §1
In test [14] the test system is Zika virus NS2B-NS3 protease (linked construct). The test can be described thus: Confirmatory screen NINDS AMC qHTS for Zika virus inhibitors (AID 1347152). Further: potency means the concentration at half of the fitted maximal effect; nearly all actives have a fitted effect of over 70% in size. The essentials:
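Enzyme (1 nM, linked construct) was preincubated with compound for 15 minutes at room temperature in 10 mM Tris-HCl pH 8.0 with 0.01% Tween 20. Bz-Nle-Lys-Arg-Arg-AMC was then added to 10 microM, and AMC fluorescence was recorded immediately and after 15 minutes.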

For test [15], the target named is N-terminal Xaa-Pro-Lys N-methyltransferase 1 (Homo sapiens) (UniProt Q9BV86). The test can be described thus: qHTS Assay for Inhibitors of N-terminal methyltransferase 1 (NTMT1): LOPAC validation of the NTMT1 SAHH-coupled ThioGlo3 Assay (AID 1347143).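 Further: SAH from peptide methylation measured as thiol fluorescence via SAHH coupling and ThioGlo3; nearly all actives have a fitted effect of over 70% in size.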 Put shortly: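 Steps: dispense 125nM NTMT1; pin-transfer test compounds at several concentrations, with 1uM RCC1-6 peptide as control; incubate 1 min; start with reagent holding 100uM SAM, 10uM SAHH, 15uM ThioGlo3; read at 0 and 30 min.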

Test [16] concerns Zika virus NS2B-NS3 protease (unlinked). The test can be described thus: Optimization of GU AMC qHTS for Zika virus inhibitors: Unlinked NS2B-NS3 protease assay (AID 1347151). Further: series mostly up to about 52 µM; nearly all actives have a fitted effect of over 80% in size. The essentials: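 Unlinked protease (25 nM final); buffer 10 mM Tris-HCl pH 8.0 + 0.01% Tween 20; AMC substrate; 15 min RT, dark; Δfluorescence normalized to no-inhibitor/no-enzyme controls; 4-parameter Hill fit.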

In test [17] the test system is Zika virus NS2B-NS3 protease (unlinked complex). The test can be described thus: Primary screen GU Rhodamine qHTS for Zika virus inhibitors: Unlinked NS2B-NS3 protease assay (AID 1347159). Further: nearly all actives have a fitted effect of over 60% in size. The essentials: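 Percent inhibition came from the 15-min rise in Rhodamine110 fluorescence (1.5 microM substrate, ~15% conversion), normalized to no-inhibitor and no-enzyme wells and Hill-fitted. Unlinked protease, 25 nM, pH 8.0 Tris buffer; compounds up to 114 microM, 15-min preincubation.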

Chain of N-terminal Xaa-Pro-Lys N-methyltransferase 1 (Homo sapiens) (Q9BV86 whole entry, looked up): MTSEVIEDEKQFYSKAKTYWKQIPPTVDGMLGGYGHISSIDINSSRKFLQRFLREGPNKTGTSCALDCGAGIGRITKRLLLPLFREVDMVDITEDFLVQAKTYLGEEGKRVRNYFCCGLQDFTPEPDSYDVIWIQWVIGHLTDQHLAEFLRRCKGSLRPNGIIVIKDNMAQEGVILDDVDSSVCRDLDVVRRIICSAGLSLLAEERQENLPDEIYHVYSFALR

Consider `COc1nc(N)nc2c1ncn2[C@@H]1O[C@H](CO)[C@@H](O)[C@@H]1O`, for which the Potency in [1] is 18.5 µM (active); in test [2], 3690 nM (active); in test [5], 16.5 µM (active). Further, the Potency result in test [3], in test [4], in test [6], in [7], in [8] and in test [9] was “inactive” in each case. Further, the Potency entry in test [10] was “inactive”.
For the molecule `COC(=O)Nc1nc2ccc(Sc3ccccc3)cc2[nH]1`, the Potency was 1.85 µM (active) in test [1]; 827 nM (active) in test [2]; 928 nM (active) in test [11]; 3.69 µM (active) in test [4]; 1.17 µM (active) in test [5]; 2.08 µM (active) in test [6]. For the same molecule, the values for the Potency in test [7], in test [8] and in [9] were 1.31 µM (active), 1.31 µM (active) and 5.9 µM (active), respectively. For the same molecule, the Potency entry in test [12] and in [10] was “inactive” each time.
For the molecule `CC(C)(C#N)c1cc(Cn2cncn2)cc(C(C)(C)C#N)c1`, the Potency result in [1], in test [2], in [11], in [3], in test [4] and in test [5] was “inactive” throughout. In addition, the Potency entry in test [6], in test [13], in test [12], in test [7], in [8] and in test [9] was “inactive” in each case. Further, the Potency result in [10] was “inactive”.
As for `COc1cc(NCc2ccc3nc(N)nc(N)c3c2C)cc(OC)c1OC`, the Potency in test [1] is 2.61 µM (active); in [2], 585 nM (active); in test [11], 20800 nM (active); in [12] it was 4.65 µM (active); in [7], 10.4 µM (active); in [8] it was 3.69 µM (active). The Potency was 4.69 µM (active) in test [9] and 24.1 µM (active) in test [14]. Besides, the Potency entry in [3] and in [4] was “inactive” in each case.
For the molecule `CC(C)C[C@H](NC(=O)[C@H](CCc1ccccc1)NC(=O)CN1CCOCC1)C(=O)N[C@@H](Cc1ccccc1)C(=O)N[C@@H](CC(C)C)C(=O)[C@@]1(C)CO1`, the Potency in [1] is 0.0928 µM (active); in [2], 23.3 nM (active); in [11], 65.7 nM (active); in [3], 0.737 µM (active); in test [13] it was 0.0465 µM (active); in [12], 0.117 µM (active). Also, the Potency in [7] is 0.117 µM (active); in test [8], 0.208 µM (active); in [9], 0.209 µM (active). For the same molecule, the Potency entry in test [10] was “inactive”.
`CCC(=O)O[C@]1(C(=O)CCl)[C@@H](C)C[C@H]2[C@@H]3CCC4=CC(=O)C=C[C@]4(C)[C@@]3(F)[C@@H](O)C[C@@]21C`: the Potency result in test [1], in [2], in test [11], in test [3], in test [4] and in [6] was “inactive” in each case. Moreover, the Potency entry in test [13], in test [7], in [8], in test [9] and in test [10] was “inactive” in each case. Moreover, the figures for the Potency in test [5] and in [12] were 26.1 µM (active) and 13.1 µM (active), respectively.
Take `CCOC(=O)c1ccc(C#Cc2ccc3c(c2)C(C)(C)CCS3)nc1`: the Potency result in test [1], in test [3], in [6], in test [13], in test [7] and in [8] was “inactive” throughout. Further, the Potency result in [9] was “inactive”. Also, the Potency in test [10] is 31.6 µM (active) and 21.5 µM (active).
With `Cn1nnc2c(C(N)=O)ncn2c1=O`, the Potency entry in test [1], in test [2], in test [11], in test [3], in test [4] and in test [5] was “inactive” throughout. In addition, the Potency result in [6], in [13], in [12], in [7], in [8] and in test [9] was “inactive” throughout. The Potency result in [10] was “inactive”.
With `CC(C)NCC(O)c1ccc(NS(C)(=O)=O)cc1` (stereo unspecified), the Potency result in test [1], in [2], in [11], in test [3], in test [4] and in test [5] was “inactive” in each case. The Potency entry in test [6], in test [13], in test [7], in [8], in test [9] and in test [15] was “inactive” throughout. Besides, the Potency result in test [16] and in test [10] was “inactive” in each case.
With `Nc1nc(F)nc2c1ncn2[C@@H]1O[C@H](CO)[C@@H](O)[C@@H]1O`, the Potency in test [1] was 14.7 µM (active) and 414 nM (active); in [2], 18.5 µM (active) and 737 nM (active); in [11], 737 nM (active) and 827 nM (active); in [4], 1.47 µM (active); in [6], 1.65 µM (active); in test [7], 928 nM (active) and 1.17 µM (active). In addition, the Potency in test [8] is 0.414 µM (active). For the same molecule, the Potency result in test [3], in test [10] and in [17] was “inactive” throughout.
In the case of `CNNCc1ccc(C(=O)NC(C)C)cc1`, the Potency entry in test [1], in test [11], in test [3], in [4], in [5] and in [6] was “inactive” each time. In addition, the Potency result in test [12], in [7], in test [8], in [9] and in test [10] was “inactive” each time.
On to `Nc1nc(=S)c2[nH]cnc2[nH]1`, for which the Potency in test [1] is 3.29 µM (active) and 2.93 µM (active); in [2] it was 1.17 µM (active) and 737 nM (active); in [4] it was 1.04 µM (active) and 928 nM (active); in test [5], 14.7 µM (active) and 13.1 µM (active); in test [13], 13.1 µM (active); in [7] it was 7.37 µM (active) and 2.93 µM (active). In addition, the Potency in [8] is 928 nM (active) and 414 nM (active); in test [9], 4.18 µM (active) and 3.72 µM (active). Besides, the Potency entry in test [11], in test [3], in test [16] and in [10] was “inactive” each time.
For the molecule `COC(=O)Nc1nc2ccc(S(=O)c3ccccc3)cc2[nH]1` (stereo unspecified), the Potency in test [1] is 2.08 µM (active); in [2], 1040 nM (active); in test [11], 1310 nM (active); in test [4] it was 2.93 µM (active); in test [5], 1.04 µM (active); in test [6], 2.61 µM (active). The Potency in [7] is 1.47 µM (active); in test [8], 2.33 µM (active); in test [9], 2.96 µM (active). For the same molecule, the Potency result in test [3], in [13], in test [12] and in test [10] was “inactive” in each case.
For `Nc1nc(N)nc(-c2cc(Cl)ccc2Cl)n1`, the Potency entry in [1], in test [11], in [3], in [6], in test [13] and in test [12] was “inactive” throughout. Besides, the Potency result in test [7], in [8], in test [9] and in test [10] was “inactive” throughout.
Turning to `C[C@@H](CN1CC(=O)NC(=O)C1)N1CC(=O)NC(=O)C1`, the Potency result in [1], in [2], in [3], in test [4], in test [5] and in [6] was “inactive” each time. The Potency result in test [13], in test [12], in test [7], in test [8], in [9] and in test [10] was “inactive” throughout.
As for `CO[C@@]12[C@H](COC(N)=O)C3=C(C(=O)C(C)=C(N)C3=O)N1C[C@@H]1N[C@@H]12`, the Potency is 0.737 µM (active) in [1]; 465 nM (active) in [2]; 7.37 µM (active) in test [5]; 9.27 µM (active) in test [12]; 14.8 µM (active) in test [9]. Also, the Potency entry in test [10] was “inactive”.

The values above are taken from PubChem BioAssay (NCATS).
